# Reference: paper PMC5540273 (PLoS ONE, 2017)
# Key:
# [1] = system: LTK
# [2] = system: T1, MST1
# T1 construct: gene STK4
# [3] = system: NEK2
# [4] = system: PAK3
# [5] = system: LYN
# [6] = system: MAK
# [7] = system: T2, LZK
# T2 construct: gene MAP3K13
# [8] = system: MAP3K15
# [9] = system: MARK2
# [10] = system: MARK4
# [11] = system: T3, MEK2
# T3 construct: gene MAP2K2
# [12] = system: T4, MEK4
# T4 construct: gene MAP2K4
# [13] = system: MELK
# [14] = system: T5, MINK
# T5 construct: gene MINK1
# [15] = system: MKNK2
# [16] = system: NLK
# 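Also: kd values determined as follow-up on hits from a single-replicate KINOMEscan panel screen.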
smiles,measurement,setting,value
COc1cccc(C2=C(Nc3cc(Cl)c(O)c(Cl)c3)C(=O)NC2=O)c1 [SB-390767],Kd,[1],> 10 µM
same,Kd,[2],1800 nM
same,Kd,[3],> 10 µM
same,Kd,[4],> 10 µM
COc1cccc(NC(=O)Nc2ccc(C)c(-c3ccc(C(=O)Nc4ccncc4)cc3)c2)c1 [GSK1398474],Kd,[5],4.4 µM
same,Kd,[6],> 10 µM
CC(=O)c1c(C)c2cnc(Nc3ccc(N4CCNCC4)cn3)nc2n(C2CCCC2)c1=O,Kd,[7],> 10 µM
COc1ccc(Nc2nccc(N3CCC(NC(=O)c4cc5ccccc5s4)C3)n2)cc1 (stereo not shown) [GSK1379738],Kd,[6],> 10 µM
CNCc1ccc2nc(NC(=O)c3ccc(C(C)(C)C)cc3)cn2c1,Kd,[8],3.8 µM
Cc1ccc(NC(=O)c2ccc(Cl)cc2)cc1-c1ccc(C(=O)Nc2ccncc2)cc1 [GSK1398467],Kd,[9],> 10 µM
Cc1ccccc1Cn1ccn2c(=O)cc(N3CCOCC3)nc12 [GSK2269905],Kd,[10],> 10 µM
COc1ccc(-c2coc3ccc(-c4nnc(C)o4)cc23)cc1,Kd,[10],> 10 µM
CCc1ccc(-c2ccc3c(c2)-c2n[nH]cc2S(=O)(=O)N3C)cc1,Kd,[11],> 10 µM
O=C(Nc1n[nH]c2nc(-c3cccs3)c(Br)cc12)C1CC1 [SB-735297],Kd,[12],> 10 µM
O=c1cc(N2CCOCC2)nc2n(Cc3cccc(Cl)c3Cl)c3ccccc3n12 [GSK2299009],Kd,[13],> 10 µM
NS(=O)(=O)c1cccc(N/C=C2\C(=O)Nc3ccc(S(=O)(=O)Cc4c(Cl)cccc4Cl)cc32)c1 [GSK398099],Kd,[14],790 nM
CNC(=O)c1ccc(C)c(-n2c(C)cc(OCc3ccc(F)cc3F)c(Br)c2=O)c1,Kd,[15],> 10000 nM
CC(C)c1cc(-c2ccc3c(N)n[nH]c3c2)nc(N)n1 [GSK2250882],Kd,[15],160 nM
Nc1nccc(-c2c(-c3ccc(F)cc3)ncn2C2CCN(Cc3ccccc3)CC2)n1 [SB-219980],Kd,[16],140 nM
